Assay outcomes deposited in PubChem by several laboratories.
Compounds with a hit are over-represented: about 2.6% of the library has one in this group of screens.
TROY signal inh = inhibitors of TROY-driven NF-kB signaling, primary screen, Q293 LMP1-TROYcd cells, NF-kB luciferase, uHTS; 360,000 compounds, 0.98% hits; AID 1347056, 2019; Q293 LMP1-TROYcd NF-kB luciferase reporter, 4 h; inhibition, % at 10 µM;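 active = compounds whose plate-normalised and pattern-corrected inhibition of the luciferase reporter signal at the single screening dose is 50% or more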
KKLEB tox = cytotoxicity in KKLEB CF airway cells, primary screen, cytotoxicity control for CF NF-kB inhibitor project, cell-based, uHTS, fluorescence assay plates | KKLEB CF airway cells viability, ATPlite luminescence, overnight; active compounds read low; cells stimulated with P. aeruginosa culture filtrate | activity change (cytotoxicity), % at 5 µM | 360,000 compounds, 0.36% hits | AID 602141, 2011;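 active = corrected activity change at or below -50% at 5 µM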
TWEAK Fn14 block = inhibitors of TWEAK-Fn14 signaling, primary screen, luciferase reporter cells, uHTS | TWEAK-stimulated Fn14 reporter cells, luciferase luminescence, 8 h | inhibition, % at 10 µM | 360,000 compounds, 2% hits | AID 1159606, 2016; in the data active = inhibition above about 50%
EWS-Fli inh = EWS/Fli-driven NR0B1 reporter inhibitors, primary screen, A673 cells, NR0B1 luciferase, luminescence, MLPCN library; viability-normalised; inhibition, % at 12.6 µM; 350,000 compounds, 0.67% hits; AID 651661, 2012;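 active = mean inhibition of at least 50% after viability correction, with every replicate also passing that limit; inconclusive = mean reaches 50% but only one of two replicates passes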;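 also: firefly luciferase signal divided by Alamar Blue viability fluorescence both relative to DMSO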
CF NFkB block = inhibitors of PAF-induced NF-kB signaling, primary screen, cell-based, GFP fluorescence, uHTS; KKLEB NF-kB-GFP reporter, GFP fluorescence overnight; inhibition, % at 5 µM; 360,000 compounds, 0.86% hits;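 active = at least 50% inhibition at 5 µM, scaled per plate between neutral and stimulator controls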;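 also: PAF is a Pseudomonas aeruginosa culture filtrate used as stimulus; plate controls were PAF-stimulated DMSO wells for no effect and unstimulated DMSO wells for full effect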
LGR2 antag = inhibitors of bursicon-induced LGR2 CRE-luciferase signal, primary screen, cell-based, HEK293, CRE-luciferase reporter, bursicon stimulation; Drosophila bursicon receptor LGR2 (rickets); bursicon-stimulated, 4 h; inhibition, % at 9.99 µM; 380,000 compounds, 0.35% hits;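 active = drop in luminescence signal, shown as inhibition above about 50% in the replicate tests, limit read from the data, passing the limit was not always enough; inconclusive = probably only some replicates passing the limit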;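 also: agonist challenge used bursicon conditioned medium at about half maximal strength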
CF NFkB conf = inhibitors of PAF-induced NF-kB signaling, retest, confirmation, cell-based, GFP fluorescence, single concentration. inhibition, % at 5 µM. KKLEB CF airway cells, overnight. AID 602472, 2012. 1,300 compounds, 64% hits. shares compounds with CF NFkB block; in the data active = inhibition above about 40%;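 also: stimulus PAF is a Pseudomonas aeruginosa filtrate and not platelet activating factor; plate controls were DMSO wells with stimulus for no effect and unstimulated DMSO wells for full effect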
DNA binder FP = DNA binders by acridine orange displacement, dose response, counter-screen for EWS/Fli inhibitor project, biochemical, fluorescence polarization, cherry-pick | shares compounds with EWS-Fli inh | salmon sperm DNA acridine orange fluorescence polarization | AC35, µM (doses to about 68 µM), inactives show at the top dose activity change, negative = DNA binding | 640 compounds, 2% hits | AID 720586, 2013;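 active = fitted curve reaches a 35% signal fall AC35 below twice the sample's top valid tested dose, actives reach about 48 µM in these data; inactive = the rest, including activity in the rising direction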;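 also: lower polarization ratio signals compound binding to DNA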
* = called active by the depositor; ? = inconclusive; / = no result given.

SMILES	TROY signal inh	KKLEB tox	TWEAK Fn14 block	EWS-Fli inh	CF NFkB block	LGR2 antag	CF NFkB conf	others
CCSc1ncc(Cl)c(C(=O)Nc2ccc(S(=O)(=O)Nc3onc(C)c3C)cc2)n1	-6	10	5	/	5	/	/
CN(C(=O)COC(=O)c1nc(Cl)c(Cl)c(Cl)c1Cl)C1CCS(=O)(=O)C1 (stereo unspecified)	57*	-46	94*	25	79*	103*	-16
c1ccc(C2[C@H]3CN(Cc4cccnc4)[C@H](c4ccccc4)C34CC2(c2ccccc2)C4)cc1 (stereo partly specified)	-9	-19	2	15	53*	37	5
c1nc(N2CCOCC2)c2c3c(sc2n1)CCCC3	21	-23	1	/	55*	-27	70*
CCn1cc(C(=O)NCc2ccncc2)c(=O)c2cc(F)c(N3CCN(C(=O)c4ccco4)CC3)cc21	-3	5	10	13	0	/	/
C=C1CC[C@@H]2[C@](C)(CO)[C@H](O)CC[C@@]2(C)[C@@H]1C/C=C1/C(=O)OCC1O (stereo partly specified)	-12	-19	20	6	54*	-8	15
CO[C@@H]1CN(C)C(=O)c2cc(NC(=O)Nc3ccc(Cl)c(Cl)c3)ccc2OC[C@@H](C)NC[C@@H]1C	/	/	/	-1	/	25	/
COc1cc(/C=C2\SC(=O)N(CC(=O)Nc3ccccc3F)C2=O)cc(Cl)c1O	54*	2	18	17	0	32	/
Cc1ccc(-c2nc(-c3ccncc3)no2)cc1Cl	-39	9	-10	-51	-8	-66	/
O=C(Nc1ccc(F)cc1)Nc1ccc(N2CCCC2)c(S(=O)(=O)Nc2ccccc2Cl)c1	24	-16	75*	9	60*	/	71*
Oc1cccc(CN2CCOCC2)c1O	1	3	19	-4	8	2	/
CCOC(=O)c1c(NC(=O)Cc2cccs2)sc(C(=O)NC2CCCCC2)c1C	-11	-29	-82	/	51*	/	19
CCOc1cccc(-c2nnc3sc(C4CCCCC4)nn23)c1	25	-11	17	/	66*	/	85*
Oc1ccc(C[C@H]2CNC(=S)N2CC2CCCN2C[C@H](Cc2ccccc2)N2C[C@H](Cc3ccc(O)cc3)N(CC3CCCCCC3)C2=S)cc1 (stereo partly specified)	-1	-24	41	19	58*	6	42*
COc1ccc(-c2cc(=O)oc3c(C)c(O)ccc23)cc1	61*	15	72*	-6	83*	13	92*
O=C([C@@H]1[C@@H](CO)[C@@H]2Cn3c(cccc3=O)[C@H]1N2CC1CCCCC1)N1CCOCC1	/	/	/	10	/	2	/
C[C@@H]1CN([C@@H](C)CO)C(=O)c2c(c3ccccc3n2C)-c2ccccc2CO[C@H]1CN(C)CC1CC1	/	/	/	-5	/	3	/
COc1ccc(S(=O)(=O)N2CCCCC2)cc1NC(=O)c1ccc([N+](=O)[O-])o1	-10	-1	28	27	75*	10	-9
O=C(Nc1nc(-c2ccc(F)c(F)c2)cs1)c1ccc(OCC2CCCO2)cc1 (stereo unspecified)	32	-30	34	74*	37	7	/	DNA binder FP=-6%
O=C(CCCSc1nc2ccccc2s1)NCc1ccc2c(c1)OCO2	-75	0	-10	9	10	-15	/
C[C@@H]1C[C@H]2[C@@H]3C[C@H](F)C4=CC(=O)C=C[C@]4(C)[C@@]3(F)[C@@H](O)C[C@]2(C)[C@@]1(O)C(=O)CO	21	-24	10	4	78*	-10	25
C=CCOc1ccccc1C(=O)/C=C1/C(=O)Nc2ccccc21	20	-49	24	58*	92*	7	37	DNA binder FP=-5%
O=C1COc2ccc(C(=O)CSc3nc4ccccc4c(=O)n3-c3ccc(Cl)c(Cl)c3)cc2N1	1	-48	-33	35	55*	-10	-2
O=C(NCC[C@@H]1CC[C@@H](NC(=O)C2CCCC2)[C@H](CO)O1)c1ccc(F)cc1	/	/	/	0	/	-9	/
CC(=O)C1=C(c2cccc([N+](=O)[O-])c2)N(C(C)=O)n2c(C)nnc2S1	-5	-40	60*	16	52*	7	22
SMILES	TROY signal inh	KKLEB tox	TWEAK Fn14 block	EWS-Fli inh	CF NFkB block	LGR2 antag	CF NFkB conf	others
CCS(=O)(=O)Nc1ccc2c(c1)C(=O)N(C)C[C@@H](OC)[C@@H](C)CN(C(=O)NC(C)C)[C@H](C)CO2	/	/	/	-8	/	-1	/
Cc1ccc(NC(=O)c2cccnc2)cc1S(=O)(=O)N1CCOCC1	-12	-1	-5	-5	-18	2	/
Cc1ccc(NC(=O)COC(=O)C2=COCCO2)c([N+](=O)[O-])c1	16	-12	5	-1	-3	1	/
O=C(/C=C/c1ccc(Cl)cc1)c1cccnc1	3	-4	-8	/	12	/	/
COc1ccc(OCC(=O)c2c[nH]c3ccccc23)cc1	-29	-7	-13	17	37	-29	/
c1ccc(-c2ncc(CSc3nncn3-c3ccccc3)s2)cc1	-4	9	3	/	-19	-6	/
Nc1ccc2nc(-c3ccccc3)c(-c3ccccc3)nc2c1	1	-16	12	14	67*	-11	5
COc1ccc(/C=C/C(=O)c2cc(F)ccc2OC(=O)c2ccccc2OC)cc1OC	55*	-23	77*	59*	71*	?	43*	DNA binder FP=-4%
COc1ccc(C#Cc2ccc3c(c2)[C@@H]2[C@@H](CCN2C(=O)c2ccncc2)[C@@H](CO)N3C)cc1	/	/	/	7	/	0	/
COc1ccccc1N(C)c1cc2c(c3c1ccn3C)C1CCC2O1 (stereo unspecified)	13	-18	6	-2	92*	-3	31
O=S(=O)(N[C@H]1CC[C@H](CCn2cc(C3(O)CCCC3)nn2)O[C@@H]1CO)c1ccc(F)cc1	/	/	/	3	/	17	/
CCCNC(=O)C[C@@H]1CC[C@@H]2[C@H](COc3ccc(NC(=O)CC)cc3C(=O)N2C)O1	/	/	/	-2	/	0	/
